From PubChem BioAssay
The list is not random: actives were taken first. Their share in the collection is about 7.4%.
HEK293 viab – cell viability loss counter-screen | Potency, µM (series often up to 57.1 µM), inactives show top-dose activity change, negative = cytotoxicity, actives largely listed as cytotoxic | hit rate 0.12% among 150,000 | AID 1671193 | HEK-293-SNCA-luc viability, GF-AFC fluorescence, 24 h;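 also: 0% = DMSO-treated cells and -100% = medium-only wells without cells; nearly all actives have a fitted effect of over 30% in size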
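HEK-293-SNCA-luc cells (1500/well) plated 24 h, then exposed 24 h to a dilution series; GF-AFC added 30 min at 37C, fluorescence 405/540 nm; normalised to medium-only and DMSO wells, Hill fit.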
SNCA expr inh – inhibitors of alpha-synuclein (SNCA) gene expression; hit rate 0.17% among 140,000; Potency, µM (top dose mostly 57.2 µM), for the others: top-dose activity change, negative = inhibition, most hits filed as inhibitors; HEK-293 SNCA-luciferase knock-in, luminescence, 24 h; AID 1671194;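 also: plate controls were DMSO cells for no effect and cell-free wells for full effect; nearly all actives have a fitted effect of over 45% in size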
NIH3T3 tox – kills NIH 3T3 cells. NIH 3T3 viability, CellTiter-Glo ATP luminescence, 48-72 h. Potency, µM (top dose mostly 96.7 µM), inactives show at the highest dose activity change, negative = cytotoxicity, hits mostly inhibitors. hit rate 4.3% among 94,000. AID 1345082; also: nearly all actives have a fitted effect of over 55% in size
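Cells were seeded at 400 per well, treated with pin-transferred compound, and kept 48 or 72 hr at 37 °C before CellTiter-Glo addition and luminescence imaging of cellular ATP.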
NPR1 antag – antagonists of human natriuretic peptide receptor Npr1 | P16066 | HEK293 hNpr1 GloSensor cGMP, ANP-stimulated luminescence | Potency, µM (top dose mostly 46.3 µM), without a hit: at the top dose activity change, negative = inhibition, actives largely listed as inhibitors | hit rate 1.6% among 76,000 | AID 1347048; calls by dose curve; also: nearly all actives have a fitted effect of over 60% in size
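HEK293 cells stably expressing human Npr1 and cGMP GloSensor pGS-40F, loaded 2 h with 2% GloSensor reagent, given compound 30 min at room temperature. Luminescence read before and 20 min after 0.1 nM hNppA.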
FLuc inh – blocks purified firefly luciferase enzyme activity. AID 1347043. purified P. pyralis luciferase, luminescence, biochemical. P08659. hit rate 2.5% among 76,000. Potency, µM (doses to about 115 µM), most hits filed as inhibitors; also: nearly all actives have a fitted effect of over 65% in size
Target sequence (P08659 whole entry, looked up): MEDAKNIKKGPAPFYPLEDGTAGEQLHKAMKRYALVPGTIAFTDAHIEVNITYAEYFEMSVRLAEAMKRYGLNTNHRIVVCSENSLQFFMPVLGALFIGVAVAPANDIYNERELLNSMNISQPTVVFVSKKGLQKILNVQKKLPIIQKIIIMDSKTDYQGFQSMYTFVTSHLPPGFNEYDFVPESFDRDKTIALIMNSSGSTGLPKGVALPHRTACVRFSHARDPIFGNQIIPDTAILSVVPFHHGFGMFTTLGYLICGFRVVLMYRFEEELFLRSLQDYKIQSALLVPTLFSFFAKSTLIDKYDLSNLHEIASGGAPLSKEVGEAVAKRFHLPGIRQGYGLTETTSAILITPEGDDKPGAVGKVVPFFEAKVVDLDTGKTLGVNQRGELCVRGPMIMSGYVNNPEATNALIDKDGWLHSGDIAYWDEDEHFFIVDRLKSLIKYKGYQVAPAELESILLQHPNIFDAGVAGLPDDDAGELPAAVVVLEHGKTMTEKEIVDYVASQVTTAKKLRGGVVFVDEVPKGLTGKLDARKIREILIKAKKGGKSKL
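Biochemical qHTS: compound (6-point titration) added to 10uM D-luciferin plus 10uM ATP in Tris acetate pH 7.5 buffer with Mg, Tween-20 and BSA, then purified enzyme at 10nM; light output imaged.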
HEK cytotox – cytotoxic compounds in HEK 293 cells; HEK 293 viability, ATP luminescence (CellTiter-Glo), 48-72 h; Potency, µM (top dose mostly 115 µM), inactives show top-dose activity change, negative = cytotoxicity, usual class: inhibitors; hit rate 6.6% among 94,000; AID 1345083; also: nearly all actives have a fitted effect of over 60% in size
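ATP-coupled CellTiter-Glo luminescence served as viability read-out, recorded 10 min after reagent addition at room temperature. HEK 293 cells, 250 cells/well, had been incubated with pintool-transferred compound for 48 or 72 hr at 37 degree Celsius.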
* hit, by the source's call; i = inactive; ? = inconclusive; / = no result given; ! = a repeat was not active; [ ] = remark or other dose. Unless noted, calls follow the shape of the dose curve; as a rule, active = well fitted curve in the direction sought with a large enough effect; inconclusive = small, poorly fitted or top-dose-only effect, or another doubt; inactive = no such curve, though single readings can be large; an effect the other way counts as inactive or inconclusive. Unless noted, % is scaled to controls: 0 for no effect and ±100 for the full control effect; potency is read from the fitted curve at half-maximal effect.

SMILES | HEK293 viab | SNCA expr inh | NIH3T3 tox | NPR1 antag | FLuc inh | HEK cytotox
Cc1cc(Cl)ccc1-c1ccccc1CN | -5%[87.6 µM] | -13%[87.6 µM] | 22µM* | / | / | ?
C[S+](=O)([O-])N1CCCC2(C1)C(=NC1CCCCC1)NC(=O)N2c1cccnc1 (stereo not given) | 10% | 0% | -14% | -14% | i | -12%
COc1ccccc1OC1CCN(Cc2cc3n(n2)CCNC3)CC1 | 1% | -3% | -6% | 2% | i | -8%
O=C(NCc1nnc2cc(-c3nc(C4CC4)no3)ccn12)c1cccnc1 | -3% | 1% | i | -1% | i | ?
O=C(CCc1ccccc1)Nc1cnc(-c2cccnc2)nc1 | 1% | 1% | -2% | -15% | i | ?
COCCn1c(C)nnc1-c1cc(-c2ccc(OC)c(OC)c2)ccn1 | 4%[87.6 µM] | 31%[87.6 µM] | 89µM* | 2%[70.6 µM] | i | 2%[172 µM]
Cc1ncccc1-c1nc2cc(C(=O)NC3CC3)ccc2o1 | 2%[87.6 µM] | 4%[87.6 µM] | 89µM* | / | / | ?
Cc1nc(CN2CC3(CCN(C)C3)c3cc(C(=O)Nc4ccc(F)cc4)ccc32)cs1 (stereo not given) | 1%[87.6 µM] | 48%[87.6 µM] | ? | -4%[70.6 µM] | ? | ?
O=C(NCCNC(=O)c1ccc(-c2cccc(C(F)(F)F)c2)cc1)Nc1ccccc1 | / | / | -14% | / | / | ?
COc1ccc(S(=O)(=O)Nc2ccc(C)n(CC(=O)NCc3ccc(C)o3)c2=O)cc1 | 1% | 1% | i | -4% | i | -7%
Cn1ncc2c(N3CCN(S(N)(=O)=O)CC3)nc(-c3cccnc3)nc21 | -16% | -15% | 40µM* | 5% | i | ?
CNC(=O)c1cc(C2CC2)nc2c1c(C1CCCN1C(=O)C1CC1)nn2C (stereo not given) | / | / | -7% | / | / | 1%
CC(C)CCN1C[C@@H](CO)[C@H](c2nc(-c3cccnc3)no2)C1 | -5% | 78% | -16% | 0% | ? | -18%
Cc1nccc(N2CCC(COc3ccc4c(cnn4CC[S+](C)(=O)[O-])c3)CC2)n1 | -4%[87.6 µM] | -24%[87.6 µM] | ? | ? | i | ?
O=[S+]([O-])(NC1CCCN(c2ccc3nnc(-c4ccccc4)n3n2)C1)c1ccccc1 (stereo not given) | / | / | ? | / | / | 22µM*
O=C(O)c1cccnc1 | 4.3µM*! | 4.3µM*! | / | / | / | /
O=C(N1CCC(NS(=O)(=O)c2cccc(F)c2)CC1)N1CC2CC(C1)[C@H]1CCCC(=O)N1C2 (stereo not given in full) | -17% | -29% | i | 3% | i | 0%
O=C(NCc1ccccc1)c1csc(Nc2ccncn2)n1 | ? | 9.6µM* | / | / | / | /
CC(=O)NC1(C)CCN(Cc2cccc(-c3ccc4c(c3)OCCN4C)c2)C1 (stereo not given) | ? | 184%[87.6 µM] | 89µM* | ? | 22µM* | ?
CCCc1nnc(C[C@@H]2C[C@@H](C(C)C)[C@H](CNc3cccnc3)C=C2C)o1 | 2%[87.6 µM] | 5%[87.6 µM] | 25µM* | -9%[70.6 µM] | i | 89µM*
COc1ccc(C(=O)N2CCc3ccc(C(=O)NCc4cccc(F)c4)cc32)cc1 | ? | -2% | ? | -26% | i | 40µM*
Cc1cc(C)n(C2CCN(Cc3cn(-c4ccccc4)nn3)C2)n1 (stereo not given) | -4% | 6% | -20% | -3% | i | -6%
O=C(Cc1c(F)cccc1Cl)NCC(=O)N1CCN(c2ccccn2)CC1 | 11% | 9% | -3% | 4% | i | -20%
CCC(CC)C(=O)NC[C@@H]1C=C(C)[C@H](Cc2nc3c(C)cccc3[nH]2)C[C@H]1C(C)C | 14µM* | ? | ? | -14%[70.6 µM] | i | 45µM*
Cc1nn(-c2ccc(C(C)(C)C)cc2)c(C)c1[C@@H]1C=C[C@@H](NC(=O)CC(C)(C)CC(=O)O)C1 | 0% | -1% | ? | 1% | ? | i
SMILES | HEK293 viab | SNCA expr inh | NIH3T3 tox | NPR1 antag | FLuc inh | HEK cytotox
CCCc1ncncc1C(=O)N1CCCC(CCc2ccc(F)cc2)C1 (stereo not given) | -17% | -9% | ? | 1% | i | ?
COc1cccc(CC(=O)N2CCCC(c3nc(-c4ccccc4)no3)CCNC(=O)CC2)c1 (stereo not given) | -6% | -8% | -30% | -11% | ? | i
CC(C)C[C@@H]1N[C@H](C(=O)NCc2cccnc2)Cc2c[nH]c3cccc1c23 | ? | ? | ? | -1%[70.6 µM] | i | 25µM*
COc1cccc(-c2ccc(C(=O)NCCNC(=O)c3ccccc3F)cc2)c1 | / | / | -28% | / | / | 89µM*!
CN1CCC(C(=O)N2Cc3ccccc3OC3(CCN(C(=O)N(C)C)CC3)C2)CC1 | ? | -5% | i | / | / | -3%
Cc1nn2c(c1-c1ccccc1-c1ccccc1)N(C(=O)c1ccnn1C)CCC2 | 0%[87.6 µM] | -11%[87.6 µM] | ? | -1%[70.6 µM] | i | -21%[172 µM]
Cn1c(CN2CC[C@H](c3nc4ccccc4[nH]3)C2)nc2ccccc21 | -20%[87.6 µM] | -19%[87.6 µM] | ? | -15%[70.6 µM] | i | 45µM*
CC(C)NC(=O)C[C@@H]1c2nc(NC(=O)c3ccc(C(C)(C)C)cc3)sc2C[C@@H]2[C@](C)(CO)[C@H](O)CC[C@]21C | -10% | 15% | 50µM* | 5% | ? | 40µM*
COc1cccc(-c2cnc3[nH]cc(CC(N)=O)c3c2)c1 | 4%[87.6 µM] | 0%[87.6 µM] | 71µM* | -19%[70.6 µM] | 89µM* | -19%[230 µM]
COc1ccc(C(=O)N2CCCC(N3C(=O)c4c(c(C)nn4-c4ccccc4)C3C)C2)cc1 (stereo not given) | / | / | 14µM* | / | / | ?
C[S+](=O)([O-])N1Cc2ccccc2CC2(CCCN2CC2CCOCC2)C1 (stereo not given) | 10% | -12% | -9% | / | / | -15%
Cc1ccccc1N(C)C1CN([S+](=O)([O-])c2ccccc2)C1 | 12% | -8% | ? | / | / | ?
O=C1NC2(CCN(CC3CCCCC3)CC2)COc2ccccc21 | -6%[87.6 µM] | 1%[87.6 µM] | 79µM* | 4%[70.6 µM] | i | 35µM*
